The entries come from a sample that favours the strongest signals as a whole.
B1: MRCL (Homo sapiens), NP_872425.1 (protein)
chain: ATKVHFPFHTCDLRIDGDCFMVSSEADTYYRARMKCQRKGGVLAQIKSQKVQDILAFYLGRLETTNEVTDSDFETRNFWIGLTYKTAKDSFRWATGEHQAFTSFAFGQPDNHGLVWLSAAMGFGNCVELQASAAFNWNNQRCKTRNRYICQFAQEHISRWGPGS
B2: HHL-2 (Homo sapiens), P07307 (protein)
chain: MAKDFQDIQQLSSEENDHPFHQGEGPGTRRLNPRRGNPFLKGPPPAQPLAQRLCSMVCFSLLALSFNILLLVVICVTGSQSEGHRGAQLQAELRSLKEAFSNFSSSTLTEVQAISTHGGSVGDKITSLGAKLEKQQQDLKADHDALLFHLKHFPVDLRFVACQMELLHSNGSQRTCCPVNWVEHQGSCYWFSHSGKAWAEAEKYCQLENAHLVVINSWEEQKFIVQHTNPFNTWIGLTDSDGSWKWVDGTDYRHNYKNWAVTQPDNWHGHELGGSEDCVEVQPDGRWNDDFCLQVYRWVCEKRRNATGEVA

Key:
Test in all cases: glycan array binding signal (z-score within array); higher = stronger binding
Conditions in all cases: glycan notation: IUPAC condensed, linker removed
[1] = target: Fuc(a1-2)Gal(b1-3)GlcNAc(b1-2)Man(a1-3)[Fuc(a1-2)Gal(b1-3)GlcNAc(b1-2)Man(a1-6)]Man(b1-4)GlcNAc(b1-4)GlcNAc
Outline: (§1)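 Glycan array binding is given as a within-array Z-score, which can be read as non-binding when negative. The arrays, 3228 of them, came from the Consortium for Functional Glycomics database and were retained only where the protein sequence was available. Z-scores were averaged across arrays of the same protein sequence at different concentrations or buffers and across linkers.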

[2] = target: Fuc(a1-2)Gal(b1-3)[Fuc(a1-4)]GlcNAc(b1-2)Man(a1-3)[Fuc(a1-2)Gal(b1-3)[Fuc(a1-4)]GlcNAc(b1-2)Man(a1-6)]Man(b1-4)GlcNAc(b1-4)GlcNAc
Outline: as §1

[3] = target: Fuc(a1-2)[Gal(a1-3)]Gal(b1-4)Glc
Outline: as §1

[4] = target: Fuc(a1-2)[Gal(a1-4)]Gal(b1-4)GlcNAc
Outline: as §1

[5] = target: Fuc(a1-2)[GalNAc(a1-4)]Gal(b1-4)GlcNAc
Outline: as §1

[6] = target: Fuc(a1-3)[Gal(b1-4)]GlcNAc(b1-4)Gal(b1-4)[Fuc(a1-3)]GlcNAc
Outline: as §1

[7] = target: Gal(a1-3)[Gal(a1-4)]Gal(b1-4)GlcNAc
Outline: as §1

Gal(b1-2)Gal = target: Gal(b1-2)Gal
Outline: as §1

[8] = target: Gal(b1-4)GlcNAc(b1-2)Man(a1-3)[Gal(b1-4)GlcNAc(b1-2)Man(a1-6)]Man(b1-4)GlcNAc(b1-4)GlcNAc
Outline: as §1

[9] = target: Gal(b1-4)GlcNAc(b1-3)Gal(b1-4)GlcNAc(b1-3)Gal(b1-4)GlcNAc
Outline: as §1

[10] = target: Gal(b1-4)GlcNAc(b1-3)[GlcNAc(b1-6)]Gal(b1-4)GlcNAc
Outline: as §1

[11] = target: Gal3S(b1-3)[Fuc(a1-4)]GlcNAc
Outline: as §1

Gal3S6S(b1-4)GlcNAc6S = target: Gal3S6S(b1-4)GlcNAc6S
Outline: as §1

GalNAc(a1-3)GalNAc = target: GalNAc(a1-3)GalNAc
Outline: as §1

GalNAc(b1-3)GalNAc = target: GalNAc(b1-3)GalNAc
Outline: as §1

Glc(a1-6)Glc(a1-6)Glc = target: Glc(a1-6)Glc(a1-6)Glc
Outline: as §1

Glc(b1-6)Glc = target: Glc(b1-6)Glc
Outline: as §1

GlcA(b1-6)Gal = target: GlcA(b1-6)Gal
Outline: as §1

[12] = target: GlcNAc(a1-4)Gal(b1-4)GlcNAc(b1-3)Gal(b1-4)GlcNAc(b1-3)Gal(b1-4)GlcNAc
Outline: as §1

[13] = target: GlcNAc(a1-4)Gal(b1-4)GlcNAc(b1-3)Gal(b1-4)[Fuc(a1-3)]GlcNAc(b1-3)Gal(b1-4)[Fuc(a1-3)]GlcNAc
Outline: as §1

[14] = target: GlcNAc(a1-6)Gal(b1-4)GlcNAc
Outline: as §1

[15] = target: GlcNAc(b1-4)[GlcNAc(b1-6)]GalNAc
Outline: as §1

Man(a1-6)Man = target: Man(a1-6)Man
Outline: as §1

[16] = target: Neu5Ac(a2-3)Gal(b1-3)GlcNAc(b1-3)Gal(b1-3)GlcNAc
Outline: as §1

[17] = target: Neu5Ac(a2-3)Gal(b1-3)GlcNAc6S
Outline: as §1

[18] = target: Neu5Ac(a2-3)Gal(b1-4)[Fuc(a1-3)]GlcNAc(b1-3)Gal(b1-4)GlcNAc
Outline: as §1

[19] = target: Neu5Ac(a2-3)Gal(b1-4)[Fuc(a1-3)]GlcNAc(b1-6)[Gal(b1-3)]GalNAc
Outline: as §1

[20] = target: Neu5Ac(a2-3)Gal6S(b1-4)[Fuc(a1-3)]GlcNAc
Outline: as §1

Neu5Ac(a2-3)GalNAc = target: Neu5Ac(a2-3)GalNAc
Outline: as §1

[21] = target: Neu5Ac(a2-6)Gal(b1-4)GlcNAc(b1-3)Gal(b1-4)GlcNAc(b1-3)Gal(b1-4)GlcNAc
Outline: as §1

Neu5Ac(a2-8)Neu5Ac = target: Neu5Ac(a2-8)Neu5Ac
Outline: as §1

Neu5Ac(b2-6)GalNAc = target: Neu5Ac(b2-6)GalNAc
Outline: as §1

| Binder | glycan array binding signal (z-score) [1] | glycan array binding signal (z-score) [2] | glycan array binding signal (z-score) [3] | glycan array binding signal (z-score) [4] | glycan array binding signal (z-score) [5] | glycan array binding signal (z-score) [6] | glycan array binding signal (z-score) [7] | glycan array binding signal (z-score) (Gal(b1-2)Gal) | glycan array binding signal (z-score) [8] | glycan array binding signal (z-score) [9] | glycan array binding signal (z-score) [10] | glycan array binding signal (z-score) [11] | glycan array binding signal (z-score) (Gal3S6S(b1-4)GlcNAc6S) | glycan array binding signal (z-score) (GalNAc(a1-3)GalNAc) | glycan array binding signal (z-score) (GalNAc(b1-3)GalNAc) | glycan array binding signal (z-score) (Glc(a1-6)Glc(a1-6)Glc) | glycan array binding signal (z-score) (Glc(b1-6)Glc) | glycan array binding signal (z-score) (GlcA(b1-6)Gal) | glycan array binding signal (z-score) [12] | glycan array binding signal (z-score) [13] | glycan array binding signal (z-score) [14] | glycan array binding signal (z-score) [15] | glycan array binding signal (z-score) (Man(a1-6)Man) | glycan array binding signal (z-score) [16] | glycan array binding signal (z-score) [17] | glycan array binding signal (z-score) [18] | glycan array binding signal (z-score) [19] | glycan array binding signal (z-score) [20] | glycan array binding signal (z-score) (Neu5Ac(a2-3)GalNAc) | glycan array binding signal (z-score) [21] | glycan array binding signal (z-score) (Neu5Ac(a2-8)Neu5Ac) | glycan array binding signal (z-score) (Neu5Ac(b2-6)GalNAc) |
| --- | --- | --- | --- | --- | --- | --- | --- | --- | --- | --- | --- | --- | --- | --- | --- | --- | --- | --- | --- | --- | --- | --- | --- | --- | --- | --- | --- | --- | --- | --- | --- | --- |
| B1 | 3.42 | 0.034 | 2.33 | -0.456 | 3.1 | -0.365 | 0.889 | -0.726 | -0.358 | 4.88 | 4.12 | -0.239 | 0.67 | -0.581 | -0.074 | -0.679 | -0.712 | 0.237 | 1.88 | 1.11 | 5.62 | -0.523 | 0.948 | -0.295 | -0.562 | -0.637 | -0.645 | -0.64 | -0.424 | -0.367 | -0.294 | 5.61 |
| B2 | – | – | – | – | – | – | – | – | – | – | – | – | – | – | – | – | – | – | – | – | – | – | – | – | – | – | – | – | – | – | – | -0.379 |

— the supplement of paper PMC8728848
